Out of some 310,000 compounds screened, about 14,000 (4.5%) showed an effect of 50% or more. Effects have a minus sign here. This is one part of a sample in which strong results are shown more often than they occur.
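Also: peak tail current of the secondary pulse compared with the same well before compound.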

The assay deals with human ether-à-go-go-related gene (hERG) potassium channel (human, UniProt Q12809). Description: primary screen, population patch clamp on CHO cells stably expressing hERG; higher = less effect of the substance.
Chain of human ether-à-go-go-related gene (hERG) potassium channel (Q12809 whole entry, looked up): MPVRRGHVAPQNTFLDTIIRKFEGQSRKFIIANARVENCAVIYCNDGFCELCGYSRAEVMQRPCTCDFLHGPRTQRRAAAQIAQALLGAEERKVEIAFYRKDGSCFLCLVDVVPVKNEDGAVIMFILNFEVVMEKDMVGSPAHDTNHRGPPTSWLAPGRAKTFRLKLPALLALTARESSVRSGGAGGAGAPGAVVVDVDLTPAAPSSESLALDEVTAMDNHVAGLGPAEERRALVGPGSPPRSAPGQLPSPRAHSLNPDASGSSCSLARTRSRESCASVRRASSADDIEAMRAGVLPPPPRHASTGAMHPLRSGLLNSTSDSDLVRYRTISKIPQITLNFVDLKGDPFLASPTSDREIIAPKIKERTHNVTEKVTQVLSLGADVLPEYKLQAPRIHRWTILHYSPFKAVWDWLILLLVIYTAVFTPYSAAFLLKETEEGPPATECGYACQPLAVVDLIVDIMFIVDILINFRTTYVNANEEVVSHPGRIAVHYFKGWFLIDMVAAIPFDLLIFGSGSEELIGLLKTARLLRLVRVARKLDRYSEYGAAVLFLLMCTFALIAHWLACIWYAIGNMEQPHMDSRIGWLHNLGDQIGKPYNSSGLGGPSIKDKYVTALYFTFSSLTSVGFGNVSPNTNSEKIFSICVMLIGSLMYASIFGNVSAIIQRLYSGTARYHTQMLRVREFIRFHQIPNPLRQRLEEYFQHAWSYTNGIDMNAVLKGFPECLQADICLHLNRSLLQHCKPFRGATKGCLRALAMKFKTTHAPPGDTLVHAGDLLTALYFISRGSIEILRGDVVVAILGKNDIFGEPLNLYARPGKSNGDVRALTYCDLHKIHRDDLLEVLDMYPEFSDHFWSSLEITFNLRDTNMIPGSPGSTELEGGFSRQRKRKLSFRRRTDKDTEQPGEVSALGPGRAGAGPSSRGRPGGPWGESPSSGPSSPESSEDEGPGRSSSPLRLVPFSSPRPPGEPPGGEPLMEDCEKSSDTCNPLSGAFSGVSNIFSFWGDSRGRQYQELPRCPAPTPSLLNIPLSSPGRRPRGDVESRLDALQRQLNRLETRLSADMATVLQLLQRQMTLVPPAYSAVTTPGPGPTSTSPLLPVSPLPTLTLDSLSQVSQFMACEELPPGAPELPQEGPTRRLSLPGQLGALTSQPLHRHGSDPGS
In the case of `COC(=O)CN1C(=S)N(c2ccc(OC)cc2)C(=O)/C1=C/c1cccs1`, the “hERG current change (%, negative = inhibition) at 10uM” value is recorded as 34%.
With `CN(C(=O)CCS(=O)(=O)c1ccc2c(c1)oc(=O)n2C)C1CCCCC1`, the “hERG current change (%, negative = inhibition) at 10uM” value is given as 3.68%.
On to `COc1ccc(-c2nnc3ccc(SCC(=O)N4CCCC4)nn23)cc1`, for which the “hERG current change (%, negative = inhibition) at 10uM” value stood at -15.2%.
On to `O=C(C1CC1)N1CCc2cc(Br)cc(S(=O)(=O)NCc3ccco3)c21`, for which the “hERG current change (%, negative = inhibition) at 10uM” value was -41%.
On to `Fc1ccc(C2C3=C(Nc4ncnn42)c2ccccc2OC3c2ccncc2)cc1` (centres unmarked), for which the “hERG current change (%, negative = inhibition) at 10uM” value is given as -60.4%.
In the case of `Cc1ccc(Nc2nc3ccccc3c(=O)s2)cc1C`, the “hERG current change (%, negative = inhibition) at 10uM” value came out at 6.94%.
On to `CS(=O)(=O)Nc1cccc(C2=NN(C(=O)c3ccccc3)C(c3cccs3)C2)c1` (centres unmarked), for which the “hERG current change (%, negative = inhibition) at 10uM” value is -14%.
With `CCN(CC)C(=N)/C(C#N)=N/Nc1ccc(C)cc1`, the “hERG current change (%, negative = inhibition) at 10uM” value is recorded as -56.6%.
As for `COc1ccc(CNC(C)Cc2cccs2)cc1` (centres unmarked), the figure is -2.79%; as for `COC(=O)c1ccc(NC(=S)NCCc2cccc(C)c2)cc1`, -2.3%.
As for `Cc1ccc(C(=O)N/C(=C/c2ccc(-c3cc(C(F)(F)F)ccc3Cl)o2)C(=O)NCc2cccnc2)cc1`, the figure is -1.72%; as for `Cc1c(CN2CCC(C(=O)Nc3cccc(-c4cccc(Cl)c4)c3)CC2)cnn1C`, -61.4%; as for `Cn1c(=O)c2c(nc(N/N=C/c3cccnc3)n2Cc2ccccc2)n(C)c1=O`, -51.2%.
Regarding `CCOC(=O)c1[nH]c2ccc(F)cc2c1NC(=O)CCN1CCSCC1`, the “hERG current change (%, negative = inhibition) at 10uM” value is listed as -22%.
As for `CCN1CCN(Cc2cccc(Oc3ccccc3)c2)CC1`, the figure is -35.9%.
For the compound `COc1cccc(-c2sc3ccc(OC)cc3c2C#CCCO)c1`, the “hERG current change (%, negative = inhibition) at 10uM” value turned out to be -7.87%.
`O=C(Cc1cccs1)NNC(=S)NC(=O)c1ccc(F)c(F)c1`: the “hERG current change (%, negative = inhibition) at 10uM” value is listed as 12.2%.
For the compound `COc1ccc(OC)c(CN2CCN(C(=O)c3ccc(NS(=O)(=O)c4cccc([N+](=O)[O-])c4)cc3)CC2)c1`, the “hERG current change (%, negative = inhibition) at 10uM” value was -70.6%.
Take `Fc1ccccc1NC(=S)N(CCN1CCCCC1)Cc1ccco1`: the “hERG current change (%, negative = inhibition) at 10uM” value is listed as -51.2%.
In the case of `CCOc1ccc(NC(=O)COc2ccc(C(=O)N3CCC(C(N)=O)CC3)cc2OC)cc1`, the “hERG current change (%, negative = inhibition) at 10uM” value was determined as 9.91%.
As for `O=C(N1CCC(n2nc(-c3ccccc3)oc2=O)CC1)C1(c2ccccc2)CC1`, the “hERG current change (%, negative = inhibition) at 10uM” value is -17.5%.
As for `COc1ccc(Cn2c(C(F)(F)F)ccc(C(N)=O)c2=O)cc1`, the figure is 1.62%; as for `COC(=O)CCCC1=CC2=C(c3ccccc3)C(=O)C(C)(OC(=O)C3CCCC3)C(=O)C2=CN1CC1CC1` (centres unmarked), -39.9%; as for `O=C(CN1CCN(c2ccc(F)cc2)CC1)N1CCOCC1`, 12.9%.
As for `CCOC(=O)C1(Cc2ccccc2C(F)(F)F)CCN(C(=O)c2cc(C)n(C)n2)CC1`, the figure is -22.6%; as for `Cc1c(C=C2C(=O)N(C)C(=S)N(C)C2=O)c2ccccc2n1CC(=O)NCC1CCCO1` (centres unmarked), 4.95%; as for `COc1ccc(C(=O)NCC(=O)OCC(=O)c2ccc3c(c2)NC(=O)CO3)cc1`, -65.1%.
For `CC(C(=O)NCc1ccccc1Cl)n1cc([N+](=O)[O-])cn1` (centres unmarked), the “hERG current change (%, negative = inhibition) at 10uM” value was 4.65%.
`CN1CCN(C(=O)/C(=C/c2cccs2)NC(=O)c2ccco2)CC1`: the “hERG current change (%, negative = inhibition) at 10uM” value is reported as -70.5%.
As for `CC(C)[C@H](NC(=O)N1CCn2c1nc1ccccc12)C(=O)N[C@@H](C(=O)O)c1ccccc1`, the figure is 17.7%; as for `O=S(=O)(c1cccc(-c2n[nH]c(=S)o2)c1)N1CCOCC1`, 14.9%.
With `CCOc1cc(/C=C/C(=O)N(CC)CC(=O)NCc2cccs2)cc(Cl)c1OC`, the “hERG current change (%, negative = inhibition) at 10uM” value is reported as -27.7%.
On to `Cc1ccc(Oc2ccccc2/C=C/C(=O)O)cc1`, for which the “hERG current change (%, negative = inhibition) at 10uM” value is recorded as 14.6%.
Regarding `CC(C)Cc1cc(CN2CCCC(CO)(Cc3cccc(Cl)c3)C2)[nH]n1` (centres unmarked), the “hERG current change (%, negative = inhibition) at 10uM” value is -52.5%.
As for `Fc1ccc(N=c2ssnc2Cl)c(F)c1`, the “hERG current change (%, negative = inhibition) at 10uM” value came out at 22.1%.
With `COc1ccc2[nH]c(=O)c(CN(c3ccccc3)S(=O)(=O)c3ccccc3)cc2c1`, the “hERG current change (%, negative = inhibition) at 10uM” value is reported as 11.2%.
Consider `CCN1CCSc2ccc(C(=O)NCc3ccccc3F)cc21`, for which the “hERG current change (%, negative = inhibition) at 10uM” value is listed as -20.8%.
With `CC(C)C[C@H](NC(=O)C1(c2ccccc2)CCN(C(=O)OC(C)(C)C)CC1)C(=O)N1CCC[C@H]1C(=O)O`, the “hERG current change (%, negative = inhibition) at 10uM” value is given as 9.37%.
As for `CCOc1ccc(OCCSc2nc(N)cc(=O)[nH]2)cc1`, the figure is 1.58%; as for `O=C(COC(=O)c1nc(Cl)ccc1Cl)Nc1ccc2c(c1)OCO2`, -3.62%.
For the compound `COc1ccc2c(C(=O)c3ccc(C)cc3)n(Cc3ccc(C(N)=O)cc3)[n+]([O-])c2c1`, the “hERG current change (%, negative = inhibition) at 10uM” value is -12.5%.
In the case of `COc1ccccc1NC(=O)CSCc1cc(=O)n2ccsc2n1`, the “hERG current change (%, negative = inhibition) at 10uM” value was 13.3%.
As for `O=S(=O)(NCc1ccccn1)c1cc(OCC(F)(F)F)ccc1OCC(F)(F)F`, the “hERG current change (%, negative = inhibition) at 10uM” value is recorded as -69.9%.
As to `C=CCOC(=O)c1ccc(-n2cncn2)nc1`, the “hERG current change (%, negative = inhibition) at 10uM” value was -4.47%.
As for `COCCn1c(SCC(=O)Nc2c(C)n(C)n(-c3ccccc3)c2=O)nc2ccccc2c1=O`, the figure is -19.6%.
For the compound `CC(C)NCC(O)c1ccc(C2CCCC2)cc1.O=C(O)/C=C\C(=O)O` (centres unmarked), the “hERG current change (%, negative = inhibition) at 10uM” value came to -15.5%.
In the case of `Cc1ccc(C2Nc3cccc4cccc(c34)N2)s1`, the “hERG current change (%, negative = inhibition) at 10uM” value was -4.53%.
In the case of `O=c1[nH]c(=O)n(-c2ccccc2Cl)c(O)c1C=NCCN1CCCCC1`, the “hERG current change (%, negative = inhibition) at 10uM” value is 6.09%.
Turning to `CCN1C(=NCCCCO)N[C@@H](c2cccc(C(F)(F)F)c2)C(C(=O)OC)=C1C`, the “hERG current change (%, negative = inhibition) at 10uM” value is given as 5.89%.
In the case of `Cn1c(=O)c2c(nc(SCc3cccnc3)n2Cc2ccc(F)cc2)n(C)c1=O`, the “hERG current change (%, negative = inhibition) at 10uM” value is recorded as -30.7%.
For the compound `N#CC1(N2CCN(C(=O)c3ccccc3)CC2)CCCCC1`, the “hERG current change (%, negative = inhibition) at 10uM” value was 30.1%.
With `O=C(CCC1CCCN(Cc2ccc3c(c2)OCCO3)C1)NCc1ccc(F)c(F)c1` (centres unmarked), the “hERG current change (%, negative = inhibition) at 10uM” value is on record as -61.5%.
As for `O=C(COc1cccc(F)c1)NNC(=O)Cc1ccc(S(=O)(=O)N2CCOCC2)s1`, the figure is -11.9%.
For the compound `CC(C)(C)c1ccc(S(=O)(=O)NCc2ccc(C(=O)NCC3CCCO3)cc2)cc1` (centres unmarked), the “hERG current change (%, negative = inhibition) at 10uM” value was 13.8%.
`CCN(CC(=O)NCc1cccs1)C(=O)/C=C/c1cccc(Br)c1`: the “hERG current change (%, negative = inhibition) at 10uM” value was -66.8%.
Regarding `COc1ccc(CCNC(=O)Cn2nnc3ccccc3c2=O)cc1`, the “hERG current change (%, negative = inhibition) at 10uM” value is 9.17%.
Consider `COC(=O)c1cccc(S(=O)(=O)N2CCC(n3nnc4cc(F)ccc43)CC2)c1`, for which the “hERG current change (%, negative = inhibition) at 10uM” value was -34.3%.
Turning to `Clc1ccc(/C=N/N2CCCCC2)cc1`, the “hERG current change (%, negative = inhibition) at 10uM” value was 7.36%.
As for `COc1cc(S(=O)(=O)NCc2ccccn2)c(OC)cc1Cl`, the figure is -1.73%; as for `O=C(NCc1ccccn1)c1ccc(OC2CCN(Cc3ccccc3)CC2)cc1`, -10.2%; as for `CCC(=O)c1ccc(OCC(=O)N2CCN(S(=O)(=O)c3ccc(Cl)s3)CC2)cc1`, -4.53%.
Take `COc1cc2ccccc2cc1C(=O)NNC(=O)c1ccccc1O`: the “hERG current change (%, negative = inhibition) at 10uM” value is recorded as 7.31%.
As for `Cc1cc(C(=O)C(=O)N(C)C)c(C)n1-c1ccc(Cl)c(Cl)c1`, the figure is -28.9%; as for `Cn1nccc1CNC(=O)c1ccnn1C`, 14.9%.
`O=C(CC(c1ccccc1)c1cc(Cl)ccc1O)NCCN1CCOCC1` (centres unmarked): the “hERG current change (%, negative = inhibition) at 10uM” value was -42.1%.
Regarding `Cc1ccc(C2=CC(=O)C[C@H](c3ccc(Cl)cc3)C2)cc1`, the “hERG current change (%, negative = inhibition) at 10uM” value is recorded as 8.09%.
Turning to `O=C(CSc1nnc(-c2ccco2)o1)NC(=O)Cc1ccccc1`, the “hERG current change (%, negative = inhibition) at 10uM” value was -5.31%.
As for `Cc1ccccc1C(=O)OC1OC(=O)C(Cl)=C1Nc1ccc(C(=O)O)cc1` (centres unmarked), the figure is 24.4%.
As for `O=C1C2CCCCN2C(=O)N1CCCCN1CCN(c2ccc(F)cc2)CC1` (centres unmarked), the figure is -44%; as for `COC(=O)c1cc(C(=O)OC)cc(-n2c(C)cc(C(=O)CC#N)c2C)c1`, -31.2%.
On to `CCN(CC)S(=O)(=O)c1ccc(NS(=O)(=O)c2ccc(C)c(C)c2)cc1`, for which the “hERG current change (%, negative = inhibition) at 10uM” value is given as -21.6%.
As to `CCc1ccc(NC(=O)C2CCCCC2C(=O)O)cc1` (centres unmarked), the “hERG current change (%, negative = inhibition) at 10uM” value worked out at 11.8%.
As to `COc1ccc2nc(C)cc(C(=O)O)c2c1`, the “hERG current change (%, negative = inhibition) at 10uM” value was found to be 0.7%.
Regarding `CS(=O)(=O)c1ccc2nc(NC(=O)C3CC(=O)N(c4ccccc4)C3)sc2c1` (centres unmarked), the “hERG current change (%, negative = inhibition) at 10uM” value was found to be -4.25%.
Consider `Cc1ccc(NC(=O)C(c2ccccc2)N2CCN(CC(=O)N3CCOCC3)CC2)cc1Cl` (centres unmarked), for which the “hERG current change (%, negative = inhibition) at 10uM” value was -67.4%.
As for `CC[N+](CC)(CCCCS(=O)(=O)[O-])CCNP1(=O)C=C(c2ccccc2)OC(c2ccccc2)=C1`, the “hERG current change (%, negative = inhibition) at 10uM” value is 9.75%.
Consider `Cc1ccc(NC(=O)CN(C)C(=O)COC(=O)COc2ccc(C#N)cc2)cc1`, for which the “hERG current change (%, negative = inhibition) at 10uM” value is listed as -24.2%.
On to `COc1ccc2cc(CN(CC3CCCO3)S(=O)(=O)c3ccc(C(C)=O)cc3)c(=O)[nH]c2c1` (centres unmarked), for which the “hERG current change (%, negative = inhibition) at 10uM” value is -11.4%.
Take `CCn1c(SCC(=O)NC2CC2)nnc1-c1ccc(OC)cc1`: the “hERG current change (%, negative = inhibition) at 10uM” value was 17.4%.
Turning to `COc1ccc(C(=O)N/C(=C\c2cn(C)c3ccccc23)C(=O)NCCCn2ccnc2)cc1`, the “hERG current change (%, negative = inhibition) at 10uM” value amounted to 26.3%.
For the compound `CCCCc1ccc2[nH]cc(CCN)c2c1.Cl`, the “hERG current change (%, negative = inhibition) at 10uM” value was -9.69%.
With `CN(C)CCN(C(=O)c1ccc(Br)s1)c1nc2cc3c(cc2s1)OCCO3.Cl`, the “hERG current change (%, negative = inhibition) at 10uM” value was -4.91%.
With `COc1ccc(-c2nc(CS(=O)CC(=O)NC3CCC(C)CC3)c(C)o2)cc1OC` (centres unmarked), the “hERG current change (%, negative = inhibition) at 10uM” value turned out to be -34.6%.

The values are drawn from article PMC4336329 (PLoS ONE, 2015).
